The panel holds about 79,000 compounds, 15% with a hit somewhere; the sample as a whole holds those more often. Active and inactive are the calls of the source. Rule as the data show it: active = growth inhibition above about 70%; inactive = the rest.
Tests used:
[1] = NCI Yeast Anticancer Drug Screen. Data for the rad50 strain (AID 155);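 also: 0% = growth of vehicle-only cultures of the same strain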; details: S. cerevisiae rad50 strain growth inhibition; at 50.0 µM; stronger effect = higher value
Summary of the method: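 Vehicle-treated cultures provide the reference for the growth inhibition reported for compound-exposed, repair-deficient yeast.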

[2] = NCI Yeast Anticancer Drug Screen. Data for the mec2-1 strain (AID 157); details: S. cerevisiae mec2-1 strain, at 50.0 µM, stronger effect = higher value
Summary of the method: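 Readout is yeast growth inhibition, normalised to vehicle-treated controls, in the mec2-1 strain exposed to compound.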

[3] = NCI Yeast Anticancer Drug Screen. Data for the sgs1 mgt1 strain (AID 161);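 also: 0% = growth of cultures given vehicle only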; details: S. cerevisiae sgs1 mgt1 strain, at 50.0 µM, stronger effect = higher value
Summary of the method: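 Yeast cells carrying a defined DNA-repair defect were exposed to test compounds. Growth inhibition was measured relative to vehicle-treated controls.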

[4] = NCI Yeast Anticancer Drug Screen. Data for the cln2 rad14 strain (AID 165);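 also: 0% = growth equal to vehicle treated cultures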; details: S. cerevisiae cln2 rad14 strain, at 50.0 µM, stronger effect = higher value
Summary of the method: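 Relative to vehicle controls, growth inhibition of compound-treated cln2 rad14 yeast was recorded.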

[5] = NCI Yeast Anticancer Drug Screen. Data for the bub3 strain (AID 167); details: S. cerevisiae bub3 mutant strain, at 50.0 µM, stronger effect = higher value
Summary of the method: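 Mutant yeast screening strain plus compound; vehicle-treated cultures serve as the 0% inhibition reference.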

[6] = NCI Yeast Anticancer Drug Screen. Data for the mlh1 rad18 strain (AID 175); details: S. cerevisiae mlh1 rad18 strain growth inhibition; at 50.0 µM; stronger effect = higher value
Summary of the method: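 Test agents were incubated with a yeast strain of defined genotype (DNA damage repair defect). Inhibition of growth was derived by comparison with vehicle-exposed cultures.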

Measured: growth inhibition

Cc1ccc(C)c2c1C1CCCCC3(OCCCO3)C21O (configuration not stated)
inactive: [1] -4.2% | [2] -6.3% | [3] -44.2% | [4] -6.9% | [5] -24.2% | [6] -0.85%

Cc1ccc(NC(=O)C(=O)C(C(=O)c2ccc3ccccc3c2)C2OC(=O)c3ccccc32)c(C)c1 (configuration not stated)
inactive: [1] 45.6% | [2] 26.6% | [3] 32.9% | [4] 11.2% | [5] 34.9% | [6] 62.2%

NC(=O)C1=C(O)C(=O)NC1=O
inactive: [1] 1.6% | [2] 1.55% | [3] 8.9% | [4] -29.8% | [5] 7.05% | [6] -5.1%

CCN(CC)Cc1cc(N=Nc2ccc(-c3ccc(N)c(OC)c3)cc2OC)c2ccccc2c1O
inactive: [1] 18.7% | [2] 4.35% | [3] 18.6% | [4] 19.8% | [5] -4.8% | [6] 27.4%

CC(=O)Cc1ccc2[nH]c(C)cc(=O)c2c1
inactive: [1] -2.15% | [2] 5.25% | [3] -0.2% | [4] -34.4% | [5] -7.15% | [6] 4.55%

CC(=O)/C=C(\c1ccccc1)c1c(O)c2ccccc2oc1=O
inactive: [1] -2% | [2] 9.15% | [3] 4.45% | [4] 7.2% | [5] 3.85% | [6] 6.15%

CC12CCC(C(=O)n3c1nc1ccccc13)C(C)(C)O2 (configuration not stated)
inactive: [1] 8.15% | [2] -6.85% | [3] -7.45% | [4] 4% | [5] 4.25% | [6] -12.3%

CC(=O)Oc1c(/C=C/c2ccccc2)c(OC(C)=O)c2cc(Br)ccc2c1OC(C)=O
inactive: [1] 13.1% | [2] 28.2% | [3] 25.2% | [4] -27% | [5] -17.2% | [6] 29.6%

CCOC(=O)N1CCN(P(=O)(Nc2ccc3nc(NC(=O)OC)[nH]c3c2)Oc2ccccc2)CC1 (configuration not stated)
inactive: [1] -38.5% | [2] -6.9% | [3] 0.55% | [4] -9.4% | [5] -9.65% | [6] -37.1%

NC1c2c(Cl)sc(Cl)c2C(=O)C1O (configuration not stated)
inactive: [1] -0.8% | [2] 15.2% | [3] -10.2% | [4] -3.6% | [5] 4% | [6] -40.4%

Nc1ccccc1NC1CCN(Cc2ccccc2)CC1
inactive: [1] 27.2% | [2] -3.35% | [3] 25.8% | [4] 33.5% | [5] 22.9% | [6] 19.1%

O=c1c2ccccc2c(Cc2ccccc2)nn1C1CCCCCC1
inactive: [1] -14.2% | [2] 2% | [3] 30.9% | [4] -29.5% | [5] 27.1% | [6] 16.1%

CCCn1cc2c(=O)[nH]c(SC)nc2n1
inactive: [1] -4.95% | [2] -20.8% | [3] -1.35% | [4] -13.1% | [5] -12.7% | [6] 10.8%

CCOc1ccc(CN(CCN2CCCCC2)c2ccccn2)cc1
inactive: [1] 26.6% | [2] 9.45% | [3] 23.4% | [4] -7.4% | [5] 11.5% | [6] 24.1%

O=S(=O)(c1ccccc1)C1(Sc2ccccc2)CC(Br)[C@@H](Br)C1 (some centres not stated)
inactive: [1] 21.9% | [2] 7.3% | [3] 25.5% | [4] 8% | [5] -6.65% | [6] -5.55%

C=CCN1C(=O)CC2[C@@H]3CCc4cc(O)ccc4C3CC[C@]2(C)C1=O (some centres not stated)
inactive: [1] -0.65% | [2] -12.7% | [3] -7.6% | [4] 22.8% | [5] 8% | [6] 1.25%

CCOCCOC(=O)Nc1ccc(C)c(NC(=O)OCCOCC)c1
inactive: [1] -0.55% | [2] -18.8% | [3] 8.65% | [4] 4.45% | [5] 5.35% | [6] -4.8%

COC[N+](C)(C)C
inactive: [1] -2.55% | [2] -6.25% | [3] -7.6% | [4] 2.4% | [5] 7.2% | [6] 10.5%

Cc1ccc(C(C)C)cc1OCCOCCCl
inactive: [1] -2.25% | [2] 12.8% | [3] -4.85% | [4] -148% | [5] -1% | [6] 10.8%

O=C(Cc1ccccc1)NN(Cc1ccccc1)Cc1ccccc1
inactive: [1] -14.8% | [2] -0.85% | [3] -2.95% | [4] -10.8% | [5] 23.9% | [6] 0.5%

COc1ccc(-c2ccccc2)cc1NC(C)=O
inactive: [1] 9.8% | [2] 15.2% | [3] 6.75% | [4] 20.9% | [5] 14% | [6] 16.5%

CCOC(=O)CC[C@H](NC(=O)c1nc[nH]c1[N+](=O)[O-])C(=O)OCC
inactive: [1] -17.8% | [2] -36% | [3] -44.4% | [4] 8.9% | [5] -7.35% | [6] -34.4%

CC(C)(C)CC(C)(C)c1ccc2c(c1)NC(C1Nc3cc(C(C)(C)CC(C)(C)C)ccc3O1)O2 (configuration not stated)
inactive: [1] 8.05% | [2] -5.8% | [3] -4.55% | [4] -4.4% | [5] -2.6% | [6] 10.8%

COc1cccc(C(c2cc3c(cc2O)OCO3)N2CCOCC2)c1O (configuration not stated)
inactive: [1] 15.9% | [2] 30.6% | [3] 51.4% | [4] 8.7% | [5] 1.35%
active: [6] 77.4%

CC(=O)Oc1cc(C)c2c(c1C)C1OC(=O)C(C)C1CC2 (configuration not stated)
inactive: [1] 12.6% | [2] -12.7% | [3] 18.6% | [4] 16.3% | [5] 4.8% | [6] 17.1%

O=S(=O)(N/N=C/c1ccncc1)c1ccccc1
inactive: [1] 39.4% | [2] 16.9% | [3] 60.5% | [4] 41.1% | [5] 34.5% | [6] 50.5%

CCCCCCCCCCCCCCC/C=C\C(=O)O
inactive: [1] 15.2% | [2] -5.8% | [3] -3.4% | [4] 10.3% | [5] 9.45% | [6] 1.4%

CN(Cc1cnc2nc(N)nc(N)c2n1)c1ccc(C(=O)NC(CCC(=O)NC(CCC(=O)O)C(=O)O)C(=O)O)cc1 (configuration not stated)
inactive: [1] 34.7% | [2] 20.6% | [3] 32.8% | [4] 13.5% | [5] 33.5% | [6] 36.2%

ON(Cc1ccccc1)Cc1ccccc1
inactive: [1] -3.95% | [2] -26.9% | [3] 12.9% | [4] 12.8% | [5] 9.5% | [6] -19.1%

COc1ccc(C2(C)OCCC(C)O2)cc1 (configuration not stated)
inactive: [1] -0.25% | [2] -18.1% | [3] 0.1% | [4] -24.1% | [5] -5.2% | [6] 10.6%

O=c1cc(-c2ccc3ccccc3n2)oc2ccccc12
inactive: [1] -16.4% | [2] 2.5% | [3] 3.7% | [4] 28.3% | [5] -1.95% | [6] -4.2%

N#CC1(Cc2ccccc2[N+](=O)[O-])c2ccccc2C2C(N1C(=O)c1ccccc1)C2(Cl)Cl (configuration not stated)
inactive: [1] -2.5% | [2] 23.7% | [3] 9.7% | [4] -4.3% | [5] 3.15% | [6] 6.95%

CCCC(C(=O)O)C(O)(CC(=O)O)C(=O)O (configuration not stated)
inactive: [1] 18.6% | [2] -14.6% | [3] 11.4% | [4] -32.1% | [5] 7.85% | [6] -20.6%

O=C(c1ccccc1C(=O)N1CCCO1)N1CCCO1
inactive: [1] -0.45% | [2] -8.3% | [3] 6.9% | [4] -15.8% | [5] 6.15% | [6] 16.9%

S=C1N=C(Cl)/C(=C\c2ccccc2)N1
inactive: [1] -4.65% | [2] -23.9% | [3] 3.45% | [4] 24.1% | [5] 11.5% | [6] -14.4%

CNC(C)C#N (configuration not stated)
inactive: [1] -17.7% | [2] -11.6% | [3] -11.9% | [4] -19.6% | [5] 0.75% | [6] -11.6%

CCOC(=O)O/C(C)=C\c1ccccc1Cl
inactive: [1] 0.4% | [2] -1.15% | [3] -7.75% | [4] 7.75% | [5] -5.85% | [6] 5.7%

N#C/C(=C\N1CC(=O)NC1=S)c1nc2ccccc2s1
inactive: [1] 4.75% | [2] 8.45% | [3] -6.05% | [4] 23.3% | [5] 24.9% | [6] 19.2%

C/C=C\COC(=O)CC(C)=O
inactive: [1] -1.35% | [2] -23.4% | [3] -4.3% | [4] -2.75% | [5] -26.3% | [6] -16.6%

CCOC(=O)C1=C(C(=O)c2ccccc2)C(c2ccc(Cl)cc2Cl)C(C(=O)c2ccccc2)=C(C(=O)OCC)N1
inactive: [1] -11.3% | [2] -8.2% | [3] -16.6% | [4] -3.45% | [5] -9% | [6] -1.5%

N#CC(=C1CCN(Cc2ccccc2)CC1)c1ccccc1
inactive: [1] 37.2% | [2] 12.7% | [3] 44.8% | [4] 47.6% | [5] 63.5% | [6] 35.2%

O=C(O)CS(=O)(=O)O
inactive: [1] 11.2% | [2] 0.45% | [3] -4.3% | [4] 5.3% | [5] 0.75% | [6] 5.55%

— PubChem BioAssay (NCI)
